# Screen size: about 1,000 compounds; about 230 (23%) were called active. Not shown: some 1% with an inconclusive outcome. No rule for the calls is given here. The list shows a part of the results. Results with a measured potency or affinity are listed apart.
# Target: Long-chain-fatty-acid--AMP ligase FadD28 (Mycobacterium tuberculosis (strain ATCC 25618 / H37Rv)) (UniProt P9WQ59)
# Assay: inhibitors of FadD28 bisubstrate probe binding, dose response, biochemical, fluorescence polarization, cherry-pick (AID 624273)
# Conditions: series mostly up to 50 µM; activity change, negative = inhibition: at the top concentration
# Chain of Long-chain-fatty-acid--AMP ligase FadD28 (Mycobacterium tuberculosis (strain ATCC 25618 / H37Rv)) (P9WQ59 whole entry, looked up): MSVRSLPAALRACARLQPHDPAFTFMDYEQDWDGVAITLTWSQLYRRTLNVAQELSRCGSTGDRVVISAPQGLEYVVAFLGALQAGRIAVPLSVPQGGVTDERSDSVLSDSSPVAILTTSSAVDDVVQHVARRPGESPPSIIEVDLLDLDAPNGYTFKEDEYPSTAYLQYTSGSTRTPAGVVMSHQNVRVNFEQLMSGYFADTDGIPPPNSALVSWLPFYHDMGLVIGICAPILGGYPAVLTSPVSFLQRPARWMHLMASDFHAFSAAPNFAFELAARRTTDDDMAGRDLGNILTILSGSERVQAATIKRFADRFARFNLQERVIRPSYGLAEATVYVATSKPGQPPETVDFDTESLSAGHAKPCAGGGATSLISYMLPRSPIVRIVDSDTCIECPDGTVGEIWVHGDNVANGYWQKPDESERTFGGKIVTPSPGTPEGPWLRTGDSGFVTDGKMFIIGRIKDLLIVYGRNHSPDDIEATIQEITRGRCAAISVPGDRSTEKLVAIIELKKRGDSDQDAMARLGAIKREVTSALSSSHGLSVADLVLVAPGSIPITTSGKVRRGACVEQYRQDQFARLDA
row,Structure (SMILES),"activity change, negative = inhibition"
1,CCc1cccc(NC(=O)Cn2c(=O)oc3cc(S(=O)(=O)N4CCOCC4)ccc32)c1,-29.4% (inactive)
2,Cc1cccc(NC(=O)c2cccc(S(=O)(=O)N3CCc4ccccc4C3)c2)n1,-2.05% (inactive)
3,CN(CC(=O)N1CCc2ccccc21)S(=O)(=O)c1cccc2cccnc12,3.09% (inactive)
4,Cc1ccc(S(=O)(=O)N(C)C)cc1NC(=O)C(C)[N+]12CCN(CC1)CC2 (configuration not stated),-5.61% (inactive)
5,CC1CCCN(Cc2c(O)ccc3c(=O)c(-c4nc5ccccc5s4)c(N)oc23)C1 (configuration not stated),-5.96% (inactive)
6,CN1C(=O)C2C=CC1C1C(=O)N(c3ccccc3)C(=O)C21 (configuration not stated),-6.91% (inactive)
7,Cc1ccc(S(=O)(=O)N(C)C)cc1NC(=O)CSc1nnnn1-c1ccc(O)cc1,-14.5% (inactive)
8,CC1(C)Cc2nc3oc4c(NCc5ccccc5)ncnc4c3cc2CO1,-2.72% (inactive)
9,CCN=c1scc(C)n1/N=C/c1cc(Br)c(O)c(Br)c1,-4.09% (inactive)
10,O=C(CSc1ncn[nH]1)Nc1ccc(S(=O)(=O)Nc2ncccn2)cc1,-3.33% (inactive)
11,O=C(CSc1ccc(Br)c2cccc(Cl)c12)Nc1ccc(S(=O)(=O)Nc2nccs2)cc1,-15.1% (inactive)
12,COc1ccccc1COC(=O)c1cccc(S(=O)(=O)N2CCCC2)c1,-0.209% (inactive)
13,COc1ccccc1[C@@H]1C(c2cccc(C)c2)=NN(c2ccccc2)[C@H]1C(=O)N1CCOC1=O,0.248% (inactive)
14,O=c1cc(CN2CCc3ccccc32)c2ccc(O)cc2o1,-8.7% (inactive)
15,O=C(O)Cc1ccc2c(c1)N(S(=O)(=O)c1cccs1)CC(C(=O)O)O2 (configuration not stated),-14.2% (inactive)
16,OCCN1CCN(c2ncnc3c2ncn3[C@H]2CN(Cc3ccncc3)C[C@@H](CO)O2)CC1,-2.24% (inactive)
17,COc1ccc(CCNC(=O)CN(c2ccc(C)cc2)S(=O)(=O)c2c(C)noc2C)cc1OC,-2.72% (inactive)
18,Nc1ccc2c(c1)[nH]c(=O)c1cc(N)ccc12,-0.111% (inactive)
19,COc1ccccc1NS(=O)(=O)c1cccc(NC(=O)Nc2cccc(Cl)c2)c1,-3.21% (inactive)
20,Cc1cc(NS(=O)(=O)c2ccc(NC(=O)Cc3ccccc3)cc2)nc(C)n1,-4.8% (inactive)
21,NS(=O)(=O)c1cccc(NS(=O)(=O)c2ccc(/C=C/C(=O)OCC(=O)c3ccccc3)cc2)c1,-0.888% (inactive)
22,CC(=O)Nc1ccc(S(=O)(=O)NC2=C(N3CCN(c4ccc(F)cc4)CC3)C(=O)c3ccccc3C2=O)cc1,-18.6% (inactive)
23,O=[N+]([O-])c1cc(S(=O)(=O)Nc2cccc(C(F)(F)F)c2)ccc1-n1nnc2ccccc21,-21.8% (inactive)
24,O=C1C(Cl)=C(NCCN2CCOCC2)C(=O)c2ccccc21,-8.82% (inactive)
25,O=C(NN=C1CCCC1)c1cc(Cl)cc(Cl)c1O,-17.8% (inactive)
26,N#Cc1cc2c(nc1SCc1ccc(Cl)nc1)CCCCC2,-3.38% (inactive)

row,Structure (SMILES),"activity change, negative = inhibition"
1,Cc1ccc2oc(C(=O)N3CCCCCC3)c(C)c2c1,0.038% (inactive)
2,O=C(CSc1ccccn1)N1CCN(S(=O)(=O)c2ccc(Cl)cc2)CC1,-7.31% (inactive)
3,Cc1ccnc(NC(=O)CCC(=O)N(CC(=O)NCC2CCCO2)Cc2ccc(F)cc2)c1 (configuration not stated),-1.94% (inactive)
4,Cc1cc[n+](CC(=O)c2cc3ccccc3oc2=O)cc1,-3.16% (inactive)
5,O=C1NC(=O)N(Cc2ccc(F)cc2)C(=O)/C1=C\c1ccoc1,-9.04% (inactive)
6,COc1ccc(C(=O)N/N=C2\SCC(=O)N2Cc2ccc3c(c2)OCO3)c(OC)c1,-23.6% (inactive)
7,CCNC(=S)N1CCN(CC(=O)Nc2ccc(Br)cc2)CC1,15% (inactive)
8,Nc1ccccc1/C=N\N=C/c1ccccc1N,-5.39% (inactive)
9,COc1ccc(CCNC(=O)CCNC(=O)N2CC(=O)Nc3ccccc32)cc1,-1.19% (inactive)
10,CN(C)C1(c2nnnn2-c2ccc(Cl)cc2)CCCCC1,-6.34% (inactive)
11,N#Cc1c(C#N)c(-c2ccccc2)n(-c2ccc(C(=O)O)cc2)c1N,-2.68% (inactive)
12,O=C(c1[nH]c(C(F)(F)F)nc1-c1ccccc1)N1CCN(c2ccccn2)CC1,-6.13% (inactive)
13,CC(=O)Nc1ccc(/C=N\NC(=O)CNS(=O)(=O)c2ccc([N+](=O)[O-])cc2)cc1,-16.2% (inactive)
14,COc1ccc(/C=C/C(=O)N2CC(C)OC(C)C2)cc1OC (configuration not stated),-2.82% (inactive)
15,COC(=O)CSc1nnc(CNC(=O)c2cc(OC)cc(OC)c2)n1-c1ccc(F)cc1,49.8% (inactive)
16,O=c1[nH]c(=S)[nH]c2c1C(c1ccc(Br)cc1)c1c([nH]c(=S)[nH]c1=O)O2,-8.68% (inactive)
17,O=C(OCC(=O)N1CCCC1)c1cccs1,-3.69% (inactive)
18,O=C1NCCN(C(=O)CCc2nnc(-c3ccsc3)o2)C1c1ccc(F)cc1 (configuration not stated),-10.6% (inactive)
19,COc1ccc(C2(CNC(=O)c3ccc(OC)c([N+](=O)[O-])c3)CCCCC2)cc1OC,-1.23% (inactive)
20,Cc1ccc(-c2nn(-c3ccccc3)cc2/C=C2\SC(=S)N(CCCCCC(=O)O)C2=O)o1,46.1% (inactive)
21,O=C(O)CCCN1C(=O)/C(=C/c2ccc(-c3nc4ccccc4s3)o2)SC1=S,-4.59% (inactive)
22,CC1(c2ccc(OC(F)F)cc2)NC(=O)N(CC(=O)Nc2ccc3[nH]c(=O)[nH]c3c2)C1=O (configuration not stated),-3.88% (inactive)
23,CC(C)CNC(=O)c1cc(S(=O)(=O)N2CCOCC2)ccc1N1CCCC1,-5.51% (inactive)
24,Cc1ccc(NS(=O)(=O)c2ccc(NC(=O)CN(c3cc([N+](=O)[O-])ccc3C)S(C)(=O)=O)cc2)c(C)c1,-0.627% (inactive)
25,COC(=O)Cc1cc(=O)n(-c2nc3ccccc3s2)[nH]1,-9.29% (inactive)
26,Cc1ccccc1-c1cc2nc(NCc3ccccc3)n(C)c(=O)c2s1,10.3% (inactive)
